Records with an inconclusive call do not appear. Unmarked numbers belong to inactive results. Active and inactive are the calls of the source. The call rests on the fitted dose curve; in most records, active means well fitted curve in the direction sought with a large enough effect in the repeat runs; inconclusive means weak or mixed curves; inactive means no such curve, though single readings can be large; an effect the other way counts as inactive or inconclusive.

The target in test [1] is Cytochrome P450 2D6 (Homo sapiens) (UniProt P10635). The test is described as follows: Cytochrome P450 Family 2 Subfamily D Member 6 (CYP2D6) small molecule antagonists: luciferase reporter qHTS assay (AID 1671196). Further: nearly all actives have a fitted effect of over 50% in size. Further: potency means the concentration at half of the fitted maximal effect. To be noted: P450-Glo CYP2D6 enzyme assay, luciferin luminescence, 1 h; series mostly up to 115 µM. In outline:
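Enzyme and proluciferin substrate were first combined with test chemical for 10 min at room temperature. Adding NADPH regeneration solution started a 1 h reaction, stopped with luciferin detection reagent and read by luminescence 20 min later.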

Test [2] has as its target Cytochrome P450 2C19 (Homo sapiens) (UniProt P33261). The test is described as follows: Cytochrome P450 Family 2 Subfamily C Member 19 (CYP2C19) small molecule antagonists: luciferase reporter qHTS assay (AID 1671197). Further: nearly all actives have a fitted effect of over 65% in size. Further: potency means the concentration at half of the fitted maximal effect. As to conditions: P450-Glo CYP2C19 enzyme, luciferin luminescence, 1 h; series mostly up to 115 µM. In outline: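 Luminescent readout of CYP2C19 activity: luciferin product detected 20 min after adding detection reagent. Before that, compound and enzyme-substrate mix preincubated 10 min at room temperature; NADPH-regenerating system started a 1 h, 37C reaction. Ketoconazole as positive control.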

In test [3] the target is Cytochrome P450 1A2 (Homo sapiens) (UniProt P05177). The test is described as follows: Cytochrome P450 Family 1 Subfamily A Member 2 (CYP1A2) small molecule antagonists: luciferase reporter qHTS assay (AID 1671199). Further: nearly all actives have a fitted effect of over 50% in size. Further: potency means the concentration at half of the fitted maximal effect. As to conditions: P450-Glo CYP1A2 enzyme, luciferin luminescence, 1 h; series mostly up to 53 µM. In a few lines:
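Compounds were incubated with CYP1A2 and a luminogenic proluciferin substrate for 10 min at room temperature before the reaction was started with NADPH regeneration solution. After 1 h, detection reagent was added and light output, proportional to CYP activity, was recorded.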

In test [4] the target is Voltage-gated inwardly rectifying potassium channel KCNH2 (Homo sapiens) (UniProt Q12809). Put plainly: Human Ether-a-go-go-Related Gene (hERG) channel small molecule antagonists: fluorescence cell-based qHTS assay (AID 1671200).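 Further: hERG-expressing U2OS cells given a thallium stimulus after FluxOR II dye loading; nearly all actives have a fitted effect of over 50% in size.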 To be noted: hERG-U2OS cells, FluxOR thallium flux fluorescence; series mostly up to 76.8 µM. In a few lines:
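Thallium served as the potassium surrogate; its influx into dye-loaded U2OS cells carrying the channel was measured by fluorescence over 2 min.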

Test [5] addresses Cytochrome P450 3A4 (Homo sapiens) (UniProt P08684). The test is described as follows: Cytochrome P450 Family 3 Subfamily A Member 4 (CYP3A4) small molecule antagonists: luciferase reporter qHTS assay (AID 1671201). Further: nearly all actives have a fitted effect of over 50% in size. To be noted: P450-Glo CYP3A4 enzyme, luciferin luminescence, 1 h; series mostly up to 115 µM. In outline:
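Relative luminescence units after 20 min with luciferin detection reagent served as read-out. Beforehand, CYP3A4 turned over a proluciferin substrate for 1 h at room temperature with NADPH regeneration, following 10 min compound preincubation.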

The target of test [6] is Cytochrome P450 2C9 (Homo sapiens) (UniProt P11712). Put plainly: Cytochrome P450 Family 2 Subfamily C Member 9 (CYP2C9) small molecule antagonists: luciferase reporter qHTS assay (AID 1671198). Further: nearly all actives have a fitted effect of over 50% in size. To be noted: P450-Glo CYP2C9 enzyme assay, luciferin luminescence; series mostly up to 115 µM. In outline:
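Enzyme-substrate mix preincubated with compound 10 min at room temperature; reaction started with NADPH regeneration solution, 1 h 37C. Luminescent luciferin product read after 20 min detection reagent.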
On the % scale 0 is the no-effect control and ±100 the full control effect.

Voltage-gated inwardly rectifying potassium channel KCNH2 (Homo sapiens), sequence (Q12809 whole entry, looked up): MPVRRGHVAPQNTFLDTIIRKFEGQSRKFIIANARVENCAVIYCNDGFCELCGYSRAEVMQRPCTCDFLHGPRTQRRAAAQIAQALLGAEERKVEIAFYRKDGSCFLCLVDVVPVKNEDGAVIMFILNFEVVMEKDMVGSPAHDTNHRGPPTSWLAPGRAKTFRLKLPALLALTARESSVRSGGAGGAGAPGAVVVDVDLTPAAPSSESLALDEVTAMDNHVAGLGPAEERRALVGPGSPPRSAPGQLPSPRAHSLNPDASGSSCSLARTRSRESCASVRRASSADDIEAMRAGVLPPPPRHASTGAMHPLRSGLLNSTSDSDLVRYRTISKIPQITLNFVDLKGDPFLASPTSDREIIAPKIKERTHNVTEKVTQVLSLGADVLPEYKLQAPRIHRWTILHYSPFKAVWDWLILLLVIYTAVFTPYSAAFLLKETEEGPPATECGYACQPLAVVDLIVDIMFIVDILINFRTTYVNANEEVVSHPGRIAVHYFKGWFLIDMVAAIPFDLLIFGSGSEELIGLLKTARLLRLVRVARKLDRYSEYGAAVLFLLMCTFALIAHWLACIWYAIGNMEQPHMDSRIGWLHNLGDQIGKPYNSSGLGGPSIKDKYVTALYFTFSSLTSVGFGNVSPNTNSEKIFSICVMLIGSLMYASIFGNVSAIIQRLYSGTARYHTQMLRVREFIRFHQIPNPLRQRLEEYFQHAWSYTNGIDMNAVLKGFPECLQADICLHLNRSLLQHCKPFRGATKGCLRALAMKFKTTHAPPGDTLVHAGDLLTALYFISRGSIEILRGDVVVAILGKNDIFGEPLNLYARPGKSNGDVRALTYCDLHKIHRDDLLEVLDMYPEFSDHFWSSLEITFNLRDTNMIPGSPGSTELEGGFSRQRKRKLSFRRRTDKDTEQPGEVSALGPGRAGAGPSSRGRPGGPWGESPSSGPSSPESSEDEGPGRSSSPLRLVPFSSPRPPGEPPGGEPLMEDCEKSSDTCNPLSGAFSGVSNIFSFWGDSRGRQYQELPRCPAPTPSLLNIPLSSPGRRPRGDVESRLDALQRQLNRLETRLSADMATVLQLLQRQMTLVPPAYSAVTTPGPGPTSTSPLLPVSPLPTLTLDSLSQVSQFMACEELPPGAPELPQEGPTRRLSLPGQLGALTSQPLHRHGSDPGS
Cytochrome P450 2C19 (Homo sapiens), sequence (P33261 whole entry, looked up): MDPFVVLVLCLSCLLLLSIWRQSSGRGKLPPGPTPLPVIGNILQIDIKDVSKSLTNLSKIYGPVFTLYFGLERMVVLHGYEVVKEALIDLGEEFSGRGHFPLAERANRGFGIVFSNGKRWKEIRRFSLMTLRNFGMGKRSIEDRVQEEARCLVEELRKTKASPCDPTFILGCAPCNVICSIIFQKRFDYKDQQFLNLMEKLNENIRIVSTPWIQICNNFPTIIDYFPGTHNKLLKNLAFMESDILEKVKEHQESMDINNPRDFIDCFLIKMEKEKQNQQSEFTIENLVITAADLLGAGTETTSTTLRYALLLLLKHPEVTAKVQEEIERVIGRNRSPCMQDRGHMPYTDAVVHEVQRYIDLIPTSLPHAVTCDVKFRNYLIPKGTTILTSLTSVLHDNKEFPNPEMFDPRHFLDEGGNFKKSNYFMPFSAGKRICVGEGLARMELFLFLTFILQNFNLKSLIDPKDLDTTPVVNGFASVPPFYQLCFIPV
Cytochrome P450 1A2 (Homo sapiens), sequence (P05177 whole entry, looked up): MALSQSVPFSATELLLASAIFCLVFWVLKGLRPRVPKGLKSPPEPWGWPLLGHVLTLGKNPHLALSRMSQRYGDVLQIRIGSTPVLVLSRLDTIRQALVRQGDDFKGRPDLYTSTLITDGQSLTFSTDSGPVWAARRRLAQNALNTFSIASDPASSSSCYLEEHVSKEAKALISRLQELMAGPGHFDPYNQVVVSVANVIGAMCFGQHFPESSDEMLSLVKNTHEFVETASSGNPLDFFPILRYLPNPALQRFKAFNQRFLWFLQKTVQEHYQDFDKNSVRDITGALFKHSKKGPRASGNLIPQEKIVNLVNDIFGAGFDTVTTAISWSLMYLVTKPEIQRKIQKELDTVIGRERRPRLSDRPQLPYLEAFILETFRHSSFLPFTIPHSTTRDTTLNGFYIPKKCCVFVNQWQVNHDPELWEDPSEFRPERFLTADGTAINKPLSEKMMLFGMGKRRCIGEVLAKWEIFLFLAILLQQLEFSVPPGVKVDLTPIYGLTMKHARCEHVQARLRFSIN
Cytochrome P450 2D6 (Homo sapiens), sequence (P10635 whole entry, looked up): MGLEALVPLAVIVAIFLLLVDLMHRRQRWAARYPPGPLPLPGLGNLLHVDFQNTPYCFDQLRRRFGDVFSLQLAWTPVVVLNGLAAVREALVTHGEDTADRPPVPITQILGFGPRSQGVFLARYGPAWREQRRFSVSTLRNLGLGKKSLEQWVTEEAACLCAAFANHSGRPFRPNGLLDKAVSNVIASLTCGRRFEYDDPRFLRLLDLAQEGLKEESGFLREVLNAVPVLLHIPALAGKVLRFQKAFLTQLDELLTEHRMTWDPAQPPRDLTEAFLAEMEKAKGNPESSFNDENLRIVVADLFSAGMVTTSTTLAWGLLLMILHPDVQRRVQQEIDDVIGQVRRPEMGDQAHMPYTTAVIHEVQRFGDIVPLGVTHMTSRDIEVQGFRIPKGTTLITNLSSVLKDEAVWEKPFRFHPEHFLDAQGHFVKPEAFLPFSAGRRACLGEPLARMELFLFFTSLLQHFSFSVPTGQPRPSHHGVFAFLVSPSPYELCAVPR
Cytochrome P450 3A4 (Homo sapiens), sequence (P08684 whole entry, looked up): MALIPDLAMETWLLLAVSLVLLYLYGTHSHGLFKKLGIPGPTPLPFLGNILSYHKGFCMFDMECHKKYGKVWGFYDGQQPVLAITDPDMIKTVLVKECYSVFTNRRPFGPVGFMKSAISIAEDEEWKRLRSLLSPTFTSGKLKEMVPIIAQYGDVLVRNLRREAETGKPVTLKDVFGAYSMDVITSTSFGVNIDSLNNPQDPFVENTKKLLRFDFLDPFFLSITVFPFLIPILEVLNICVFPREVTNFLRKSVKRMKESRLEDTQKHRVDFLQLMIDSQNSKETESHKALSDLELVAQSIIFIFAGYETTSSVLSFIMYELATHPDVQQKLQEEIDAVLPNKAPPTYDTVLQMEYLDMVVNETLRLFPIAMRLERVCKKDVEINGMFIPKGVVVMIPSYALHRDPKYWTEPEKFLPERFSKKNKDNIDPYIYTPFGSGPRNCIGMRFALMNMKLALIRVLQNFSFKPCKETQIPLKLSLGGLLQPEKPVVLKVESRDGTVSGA
Cytochrome P450 2C9 (Homo sapiens), sequence (P11712 whole entry, looked up): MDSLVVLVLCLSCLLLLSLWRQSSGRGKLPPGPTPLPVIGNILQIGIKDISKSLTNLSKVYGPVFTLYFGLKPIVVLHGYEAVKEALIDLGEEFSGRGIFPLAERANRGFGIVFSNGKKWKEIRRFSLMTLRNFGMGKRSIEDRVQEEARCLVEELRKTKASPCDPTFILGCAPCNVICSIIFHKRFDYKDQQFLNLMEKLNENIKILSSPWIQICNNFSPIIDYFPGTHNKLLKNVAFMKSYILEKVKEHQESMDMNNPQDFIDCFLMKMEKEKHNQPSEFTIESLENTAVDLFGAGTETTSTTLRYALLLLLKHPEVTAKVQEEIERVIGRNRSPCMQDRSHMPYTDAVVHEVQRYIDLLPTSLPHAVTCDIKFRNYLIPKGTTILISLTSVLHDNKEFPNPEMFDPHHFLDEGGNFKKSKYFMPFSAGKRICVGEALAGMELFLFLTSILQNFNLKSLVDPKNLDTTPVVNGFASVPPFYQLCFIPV

For the compound `CC(C)=CCC/C(C)=C/C(=O)O`, the Potency result in test [1], in test [3], in test [4] and in test [5] was “inactive” each time. The Potency in test [2] was 39.9 µM (active).

Turning to `Cc1cc(C)c(NC(=O)CN(CC(=O)O)CC(=O)O)c(C)c1Br`, the Potency result in test [1], in test [2], in test [3], in test [4] and in test [5] was “inactive” throughout.

As for `CCCCCCCCCCCCCCC`, the Potency result in test [1], in test [2], in test [3], in test [4] and in test [5] was “inactive” in each case.

With `NC(=S)Nc1cccc2ccccc12`, the Potency in test [1] is 2.01 µM (active). The activity change, negative = inhibition in test [2] was -10% [at 10.5 µM]; in test [3], -26.4% [at 10.5 µM]; in test [4] it was 1.12% [at 6.97 µM]; in test [5], 1.29% [at 10.5 µM].

Turning to `CCCOc1ccccc1-c1nc2n[nH]nc2c(=O)[nH]1`, the Potency entry in test [1], in test [2], in test [4] and in test [5] was “inactive” in each case.

As for `CC(C)COC(=O)C(C)C`, the Potency result in test [1], in test [4] and in test [5] was “inactive” each time. The Potency in test [2] was 79.7 µM (active).

Consider `OCc1ccccn1`, for which the Potency entry in test [1], in test [2], in test [3], in test [4] and in test [5] was “inactive” in each case.

For `CCCCN(CCO)CCO`, the Potency result in test [1], in test [2], in test [3], in test [4] and in test [5] was “inactive” throughout.

As to `CC1=CC(=O)CCC1`, the Potency result in test [1], in test [2], in test [3], in test [4] and in test [5] was “inactive” each time.

For the compound `N#CCN(CC#N)CCN(CC#N)CC#N`, the Potency result in test [1], in test [2] and in test [5] was “inactive” throughout.

With `Nc1[nH]c(=O)ncc1F`, the Potency result in test [1], in test [6], in test [3], in test [4] and in test [5] was “inactive” throughout.

Regarding `CCc1cc(S(=O)(=O)O)c2cc(C(C)C)cccc1-2`, the Potency result in test [1], in test [3], in test [4] and in test [5] was “inactive” throughout.

`CCn1c(=O)c2c(nc(/C=C/c3ccc(OC)c(OC)c3)n2C)n(CC)c1=O`: the Potency entry in test [1], in test [3] and in test [4] was “inactive” in each case.

On to `O=C(O)c1cccc(C(=O)O)n1`, for which the Potency result in test [1], in test [6], in test [3], in test [4] and in test [5] was “inactive” throughout.

For the compound `O=Cc1ccccc1[N+](=O)[O-]`, the Potency result in test [1], in test [4] and in test [5] was “inactive” each time. For the same compound, the Potency in test [3] was 31.7 µM (active).

Turning to `c1ccc2cnncc2c1`, the Potency entry in test [1], in test [4] and in test [5] was “inactive” each time. Besides, the Potency in test [3] was 14.2 µM (active).

With `O=C(O)c1ccccc1-c1ccc(C(F)(F)F)cc1`, the Potency result in test [1], in test [2], in test [4] and in test [5] was “inactive” throughout.

These data come from PubChem BioAssay (Tox21).
